Where “and” joins values, the source holds several entries; their conditions need not be identical. Equal values may be shown once. The campaign covered roughly 220,000 compounds. About 16,000 (7.3%) were called active. A call without a number means that no potency is given here. Roughly 25% stayed inconclusive and do not appear here. Only a selection was taken, and actives are over-represented in it overall. A number with no mark means an inactive call. The call rests on the fitted dose curve; in most records, active means well fitted inhibition curve with a large enough effect (not every such curve was filed as active); inconclusive means small, poorly fitted or top-dose-only effect, or another doubt; inactive means no such curve, though single readings can be large or run the other way.
Potency means the concentration at half of the fitted maximal effect.

The assay deals with Aldehyde dehydrogenase 1A1 (Homo sapiens) (UniProt P00352). The assay is described as follows: qHTS Assay for Inhibitors of Aldehyde Dehydrogenase 1 (ALDH1A1). The note with it: Purified ALDH1A1, NADH fluorescence, propionaldehyde substrate; series mostly up to 75.3 µM.
Aldehyde dehydrogenase 1A1 (Homo sapiens), sequence (P00352 whole entry, looked up): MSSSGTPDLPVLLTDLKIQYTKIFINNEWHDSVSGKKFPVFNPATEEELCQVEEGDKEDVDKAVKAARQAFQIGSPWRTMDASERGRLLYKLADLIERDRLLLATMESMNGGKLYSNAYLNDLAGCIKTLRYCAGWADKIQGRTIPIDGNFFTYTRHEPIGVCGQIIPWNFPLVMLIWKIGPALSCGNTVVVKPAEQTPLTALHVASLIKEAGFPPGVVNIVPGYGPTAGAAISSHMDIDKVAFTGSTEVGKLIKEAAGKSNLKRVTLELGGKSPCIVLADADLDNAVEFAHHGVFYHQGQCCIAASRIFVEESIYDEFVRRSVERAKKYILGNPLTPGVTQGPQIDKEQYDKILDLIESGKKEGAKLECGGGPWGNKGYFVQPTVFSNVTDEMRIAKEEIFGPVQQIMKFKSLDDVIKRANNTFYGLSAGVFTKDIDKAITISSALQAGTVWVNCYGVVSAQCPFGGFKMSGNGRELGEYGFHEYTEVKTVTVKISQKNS
As to `CCOCCc1c(O)nc(SCC(=O)NCc2ccco2)[nH]c1=O`, the Potency result is “inactive”.

Take `CCc1cc2c(SCC(=O)Nc3ncc(Cl)c(C)c3Cl)ncnc2s1`: the Potency entry was “inactive”. Same read-out and setting: the same measure for `Cc1cccc(C)c1NC(=O)CCCSc1nnc(-c2ccco2)n1-c1ccccc1`: 25.1 µM (active); for `O=C(CSc1nnc(-c2cccs2)n1-c1ccccc1)NCc1ccco1`: “inactive”.

Regarding `Fc1ccc(Nc2nnns2)cc1`, the Potency was 2 µM (active). Regarding `Cc1cccc(-n2c(N)c(C(=O)N3CCN(C)CC3)sc2=S)c1`, the Potency was 22.4 µM (active). Consider `CCOC(=O)C1=C(C)c2ccccc2OC1C(=O)OCC` (stereo not drawn), for which the Potency result was “inactive”. The same measure, in the same setting: next, `C/C=C1\C2C=C(C)CC1(N)c1ccc(=O)[nH]c1C2` (stereo not drawn): “inactive”; `O=C(Nc1ccccc1C(=O)N1CCCCCC1)c1ccccc1Cl`: “inactive”. On to `CCC(=O)NCc1cc(-c2nn(C)c(=O)c3ccccc23)ccc1OC`, for which the Potency entry is “inactive”. Same read-out and setting: next, `COc1c2c(cc3occ(-c4ccc5c(c4)OCO5)c(=O)c13)OC(C)(C)C=C2`: 14.1 µM (active); `Cc1cc(C)c(OCCN2CC(C)OC(C)C2)c(Br)c1` (stereo not drawn): “inactive”. The same measure, in the same setting: the same measure for `COc1ccc(-c2nnc3ccc(SCc4ccccc4)nn23)cc1`: “inactive”. Same read-out and setting: next, `CCOC(=O)CSC1=C(C#N)C(c2sccc2C)CC(=O)N1` (stereo not drawn): “inactive”. As to `COc1ccc(OCC(=O)Nc2nnc(-c3ccco3)s2)cc1`, the Potency was 22.4 µM (active). In the case of `COc1ccc(/C=N/NC(=O)c2ccncc2)cc1CN1CCCc2ccccc21`, the Potency result was “inactive”. On to `Cc1cccc(C(=O)NNC(=O)c2cccc([N+](=O)[O-])c2)c1`, for which the Potency result is “inactive”. The same measure, in the same setting: the same measure for `COC(=O)c1ccc(NC(=O)CSc2nnc(Cc3cccn3C)n2-c2ccc(F)cc2)cc1`: 22.4 µM (active); for `O=C(c1cccc(F)c1)N1CCC(O)(c2cccnc2)CC1`: “inactive”. Still for that read-out and setting: next, `CC(C)(C)n1cnnc1Sc1ccc([N+](=O)[O-])cn1`: “inactive”; `O=C(COC(=O)c1ccccc1C(=O)N1CCN(c2ccccc2)CC1)NCc1ccccc1`: “inactive”; `CC(=O)N/N=C(\C)c1ccc(Br)cc1Br`: “inactive”.

Take `Cc1ccc(OCC(=O)NNC(=S)NCc2ccccc2)cc1`: the Potency entry is “inactive”.

Consider `COc1ccc(CN2CCCC(C(=O)c3ccc(Cl)cc3)C2)cc1Cn1cncn1` (stereo not drawn), for which the Potency result was “inactive”. On the same count and under the same terms, next, `N#CCC(=O)NC(=O)NCC1CC1`: 3.98 µM (active) and 1.26 µM (active); `O=C(/C=C/c1ccccc1)Oc1coc(CSc2ncccn2)cc1=O`: “inactive”; `CN1CCN(CCCCOc2ccccc2-c2ccccc2)CC1`: 10 µM (active). Still for that read-out and setting: the same measure for `COC(=O)c1ccc(-n2cnc3ccccc32)nc1`: “inactive”; for `Cc1ccnc(NS(=O)(=O)c2ccc(NC(=O)c3ccc(S(=O)(=O)N(C)C)cc3)cc2)n1`: “inactive”.

For `CC(OC(=O)c1ccc2ccccc2n1)C(=O)c1ccccc1` (stereo not drawn), the Potency result is “inactive”. For the compound `COCCNC(=S)N1CCC(NC(=O)C23CC4CC(CC(C4)C2)C3)CC1`, the Potency entry is “inactive”. With `Cc1ccnc(NC(=O)c2ccoc2C)c1`, the Potency result was “inactive”. Take `CC(C)C(=O)NCc1cc(-c2ccc(Cl)cc2)no1`: the Potency entry was “inactive”. Same read-out and setting: the same measure for `O=C(C/C(=N\NC(=O)c1ccccc1Br)C(F)(F)F)c1cccs1`: “inactive”. As to `CCOc1ccc(N2C(=O)/C(=C/c3ccc(C)o3)N(C)C2=S)cc1`, the Potency is 7.94 µM (active). Turning to `COc1ccc(OC)c(N=Cc2c(O)[nH]c3ccccc23)c1`, the Potency result is “inactive”. Same read-out and setting: next, `COc1cccc(OCC(O)CN2CCN(CCO)CC2)c1` (stereo not drawn): “inactive”; `COc1cc(OC)cc(-c2nnc(N(C)C(=O)c3ccncc3)s2)c1`: “inactive”; `O=C(COc1cccc2ccccc12)Nc1cc(S(=O)(=O)N2CCOCC2)ccc1N1CCOCC1`: “inactive”. With `CCOc1ccc(S(=O)(=O)Nc2nc3cc(OC)ccc3s2)cc1`, the Potency entry is “inactive”. On to `CN1CCN(C(=O)/C(=C\c2ccc3c(c2)OCO3)NC(=O)c2cccs2)CC1`, for which the Potency entry is “inactive”. Turning to `CCn1nnc(NC(=O)c2c(OC)cccc2OC)n1`, the Potency result was “inactive”. Same read-out and setting: next, `Cc1ccc(C2CC2C(=O)NN)cc1` (stereo not drawn): 14.1 µM (active).

Consider `CC(CC(=O)O)CC(=O)NNC(=O)c1cccc(Br)c1` (stereo not drawn), for which the Potency result was “inactive”. The same measure, in the same setting: the same measure for `O=C(NNC(=O)c1cnccc1C(F)(F)F)c1ccc(Cl)cc1`: “inactive”; for `Cc1ccc(C(=O)N2CCCCCC2)cc1Br`: “inactive”.

For `COc1ccc(CC2(CO)CCN(Cc3cnn(C)c3)CC2)cc1`, the Potency entry was “inactive”. As for `CCOC(=O)c1ccc(NC(=O)CSc2ncccn2)cc1`, the Potency result was “inactive”. Still for that read-out and setting: the same measure for `c1ccc2sc(NN=C3CCCC3)nc2c1`: “inactive”; for `COCCCNC(=O)/C=C/c1ccc(OCc2c(F)cccc2Cl)cc1`: “inactive”. For `CCC1CO/C(=C(\C(=C(Cl)Cl)N2CCOCC2)[N+](=O)[O-])N1` (stereo not drawn), the Potency entry was “inactive”. Take `CC(=O)CCC(=O)c1ccc2ccccc2c1`: the Potency entry was “inactive”. Same read-out and setting: next, `C=CCn1c(COc2ccccc2F)nnc1SCC(=O)N1CC(=O)Nc2ccccc21`: “inactive”; `COC(=O)c1ccccc1NC(=O)c1ccccc1NS(C)(=O)=O`: “inactive”; `Cn1cnc([N+](=O)[O-])c1Nc1ccccc1O`: “inactive”. As for `COC(=O)C1=C(C(=O)OC)[C@@H]2N(C)c3ccccc3[C@@]23C[C@@H](C(=O)OC)N(S(=O)(=O)c2cccs2)C3=N1`, the activity, negative = inhibition was 0.268% [at 13.5 µM].

Take `CCS(=O)(=O)c1ccc2oc(SCC(=O)N3c4ccccc4CC3C)nc2c1` (stereo not drawn): the Potency was 28.2 µM (active). In the case of `O=c1cc(N2CCCCC2)c(-c2ccccc2)nn1Cc1cccc(F)c1`, the Potency entry is “inactive”. Same read-out and setting: next, `CC(C)(C)NC(=O)CN(C(=O)c1csnn1)c1ccccc1-c1ccccc1`: “inactive”; `CC(C)Cc1nc(Cl)c(C#N)c2c1CCC2`: “inactive”; `COc1ccccc1C(c1nnnn1C(C)(C)C)N1CCN(Cc2ccccc2)CC1` (stereo not drawn): 20 µM (active). Still for that read-out and setting: the same measure for `COc1ccc(OCc2ccc(-c3nc4ccccc4c(=O)n3N)o2)cc1`: “inactive”; for `CC(C)(C)C(=O)NCCCNc1ccc([N+](=O)[O-])cc1`: “inactive”. On to `CCOC(=O)/C(C#N)=C/c1cn(CCC(=O)O)nc1-c1ccc(Br)cc1`, for which the Potency result was “inactive”. The same measure, in the same setting: the same measure for `Cc1cccc(NC(=O)CSC(N)=O)c1C`: 7.08 µM (active); for `CC(C)(C)c1cc(P(=O)(c2ccccc2)c2ccccc2)ccc1O`: “inactive”. On the same count and under the same terms, the same measure for `Cc1ccc(S(=O)(=O)/N=S(\C)C(C)C)cc1` (stereo not drawn): “inactive”; for `OCCC1CN(Cc2ccc(Oc3ncccn3)cc2)CCN1CCc1ccccc1` (stereo not drawn): “inactive”; for `CC(C)c1nccn1S(=O)(=O)c1cc([N+](=O)[O-])ccc1Cl`: “inactive”. The same measure, in the same setting: next, `Cc1ccc(-c2noc(CN3CCN(Cc4ccccc4)CC3)n2)cc1`: 28.2 µM (active). On to `O=C1/C(=C\c2cccnc2)CN(Cc2ccccc2)C/C1=C\c1cccnc1`, for which the Potency is 7.94 µM (active).

As to `Cc1nc2cnc(Nc3ccccc3)nc2n(C[C@H]2CCCO2)c1=O`, the Potency entry is “inactive”. Same read-out and setting: the same measure for `CCC(=O)Nc1cccc(NC(=O)c2cccnc2)c1`: “inactive”; for `Cc1c(Cl)cccc1NC(=S)NCc1ccc2c(c1)OCO2`: “inactive”.

For `CC(C)(O)C(=O)NN(C(=O)c1ccccc1)c1cccc(Br)c1`, the Potency entry is “inactive”. Same read-out and setting: the same measure for `Cc1nonc1NC(=O)CSc1nc2ccccc2cc1C#N`: “inactive”; for `Cc1ccc(NC(=O)C2(N3CCC3=O)CCCCC2)cc1`: “inactive”. Still for that read-out and setting: the same measure for `CC(C)[C@@H]1NC(=O)[C@H](Cc2ccccc2)NC(=O)[C@@H](CC(=O)O)NC(=O)CNC(=O)[C@H](CCCNC(=N)N)NC1=O`: “inactive”; for `C=CCN(C(=O)c1cc(C)cc(C)c1)C1(C(=O)Nc2ccccc2)CCN(C(C)C)CC1`: “inactive”. With `COc1cccc2c1OCC(CN1CCN(C3CCCCC3)C(CCO)C1)=C2` (stereo not drawn), the Potency result is “inactive”. Same read-out and setting: next, `S=C(Nc1ccc(Br)cc1Cl)N1CCC2(CC1)OCCO2`: “inactive”; `CCOc1ccc(S(=O)(=O)Nc2ccc(S(=O)(=O)Nc3cc(OC)ccc3OC)cc2)cc1`: 10 µM (active). For the compound `O=C(/C=N/O)Nc1ccccc1`, the Potency entry is “inactive”. Take `CC1=NNC(=O)C1CCC(=O)N/N=C\c1ccc(Cl)c(Cl)c1` (stereo not drawn): the Potency entry was “inactive”. For `O=C(C1=C[C@H](c2coc3ccccc3c2=O)C[C@H](OCc2ccc(CO)cc2)O1)N1CCN(Cc2ccccc2)CC1`, the Potency result is “inactive”.

As for `Cc1cc(C)n(-c2ccc3nncn3n2)n1`, the Potency result is “inactive”. On the same count and under the same terms, the same measure for `O=C(COc1ccc(S(=O)(=O)N2CCCCC2)cc1)NCc1ccccn1`: “inactive”; for `O=C(c1ccco1)N1CCN(C(=O)c2ccc(COc3ccc(F)cc3)o2)CC1`: 28.2 µM (active); for `COc1ccccc1CNS(=O)(=O)c1ccc(C)cc1`: “inactive”. As to `CCN(CC)c1ccc(/C=N/Nc2nc(C)cc(C)n2)c(O)c1`, the Potency result is “inactive”. Regarding `CS(=O)(=O)N(CC(=O)NCc1ccco1)c1ccc2c(c1)OCO2`, the Potency entry was “inactive”. In the case of `COC(=O)c1cc(NC(=O)CN2CCN(C(C)=O)CC2)cc(C(=O)OC)c1`, the Potency result was “inactive”.

For `CCc1ccccc1NC(=O)CN(c1ccc(OC)cc1OC)S(=O)(=O)c1ccccc1[N+](=O)[O-]`, the Potency result is “inactive”. Same read-out and setting: next, `CCC(C)(C)NC(=O)C1c2ccccc2Oc2ccccc21`: “inactive”. For the compound `NC(N)=Nc1nc2ccc(Br)cc2c(=O)[nH]1`, the Potency entry is “inactive”. The same measure, in the same setting: the same measure for `Cc1cc(C)n(-c2nc(C(F)(F)F)nc3ccccc23)n1`: “inactive”; for `CCOC(=O)/C(=N\Nc1ccccc1[N+](=O)[O-])c1csc(Nc2ccccc2)n1`: “inactive”; for `COc1ccc2cc(-c3[nH]ncc3CNCCn3nc(C)cc3C)ccc2c1`: “inactive”. `CC(=O)C1C(c2ccc(Cl)cc2)NC(=O)NC1(O)C(F)(F)F` (stereo not drawn): the Potency result was “inactive”. The same measure, in the same setting: next, `C=CCn1c(SCc2csc(C)n2)nc2scc(-c3ccc(C)o3)c2c1=O`: 22.4 µM (active); `Cc1cc(=O)[nH]c(N/N=C/c2c(C)nn(-c3ccccc3Cl)c2Cl)n1`: 5.01 µM (active); `CC12C(=O)N(c3ccccc3)C(=O)C1C(c1ccccc1)N1CCCN12` (stereo not drawn): “inactive”. Still for that read-out and setting: the same measure for `CN(C)S(=O)(=O)c1ccc(NC(=O)COC(=O)c2n[nH]c3ccccc23)cc1`: “inactive”. Still for that read-out and setting: next, `Oc1cc2c(cc1O)CN(C(=S)NCCc1ccc(Cl)cc1)CCC2`: 15.8 µM (active) and 20 µM (active); `O=C(CCC(=O)c1cccs1)NC1CCCCCC1`: “inactive”; `OC(c1nnc(-c2ccccc2)o1)c1cccs1` (stereo not drawn): “inactive”. In the case of `CCNC(=S)Nc1ccc(OC(F)(F)F)cc1`, the Potency result is “inactive”. On the same count and under the same terms, next, `O=C(Nc1ccccc1C(F)(F)F)N1CCCC1c1cccnc1` (stereo not drawn): “inactive”.

These data come from PubChem BioAssay AID1030 (National Center for Advancing Translational Sciences (NCATS), 2008).
